Sampled rows, rich in hits. Any-hit rate of the full collection: about 7.9%.
HCV inhibitor: blocks hepatitis C virus. Huh7.5.1 HCVcc-Cre infection, luciferase reporter, 44 h. Potency, µM (doses to about 41.8 µM), usual class: inhibitors. hit rate 3.4% among 340,000. AID 651820; active = well fitted inhibition curve with a large enough effect; inconclusive = small, poorly fitted or top-dose-only effect, or another doubt; inactive = no such curve, though single readings can be large or run the other way
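HCVcc-Cre virus at an moi near 0.5 was added right after compound to cells cultured 4 h from seeding (1,000 cells/well). Luciferase activity was determined 44 h later, 15 min after substrate addition at RT.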
Lassa entry inh: blocks Lassa virus binding to or entry into cells | Lassa virus pseudotype entry inhibition, cell reporter | Potency, µM (highest dose often 37.9 µM), most hits filed as inhibitors | hit rate 1.2% among 300,000; calls by dose curve; tested in HEK293 cells; also: nearly all actives have a fitted effect of over 50% in size
MARV entry inh: Marburg virus entry inhibition. Marburg virus pseudotyped entry inhibition, cell reporter. Potency, µM (series often up to 37.8 µM), most hits filed as inhibitors. hit rate 1.8% among 300,000. AID 540276; calls by dose curve; tested in HEK293 cells
FMDV antiviral: foot and mouth disease virus antiviral activity. hit rate 1.2% among 410,000. FMDV antiviral cell-based qHTS. AID 1159524. Potency, µM (top dose mostly 57.9 µM), usual class: inhibitors; calls by dose curve; tested in HEK293T cells; also: read-out not given here; nearly all actives have a fitted effect of over 45% in size
HCMV antiviral: blocks human cytomegalovirus replication. HFF cells, HCMV-luciferase reporter, 72 h; stronger effect = lower value. activity change, negative = inhibition, % at 57.5 µM. hit rate 4.5% among 410,000. AID 1259415; in the data active = activity change below about -60%; inconclusive = no clear call, values can overlap the other calls; inactive = above about -39%
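HFF cells seeded 16 h at 37C, treated with compounds, infected with luciferase-reporter HCMV at MOI 1 PFU/cell; luciferase read at 72 h post infection, normalized to buffer-only and Salinomycin controls.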
Hits are given with their value; . = inactive; ? = inconclusive; / = no result given.

SMILES | HCV inhibitor | Lassa entry inh | MARV entry inh | FMDV antiviral | HCMV antiviral
CN(C)c1ccc(/C=C/C=C/c2sc3ccccc3[n+]2C)cc1 | ? | ? | ? | 40µM | -95
Cc1ccc(-c2nc(C3CCN(S(=O)(=O)c4ccc(C(C)(C)C)cc4)CC3)no2)cc1 | . | / | . | . | -98.0
CCc1ccc(-n2nc(C)c3c2NC(=O)CSC3c2ccc(C(=O)OC)cc2)cc1 (stereo not given) | / | . | . | ? | .
CCOC(=O)c1c(NC(=O)c2cc(=O)c3cc(C)cc(C)c3o2)sc(C)c1C | / | . | . | . | .
CC(=NNC(=S)N1CC2CCC(CC2)C1)c1nccs1 | ? | ? | ? | . | -62.8
COc1ccc(OC)c(CNC(=O)c2ccc3c(c2)c(C)c(C)n3Cc2ccc(Cl)cc2)c1 | / | ? | / | . | .
CC(=O)NC(c1ccc(F)cc1)c1cccnc1 (stereo not given) | . | . | ? | . | .
O=C(CSc1ccc(Cl)cc1)Nc1cccc(-c2nc3ncccc3o2)c1 | . | ? | ? | 14.1µM | .
CC#CC[N+](C)(C)CCCCCCCCCC | ? | ? | ? | . | -65.0
CCOc1ccc2oc(=O)cc(CN3CCN(C(=O)c4cccc(Cl)c4)CC3)c2c1 | / | . | . | . | .
c1ccc(-c2ccccc2OCCCN2CCCC2)cc1 | . | ? | 5.6µM | . | .
C#CC[N+](C)(C)CCCCCCCCC | ? | . | ? | . | -94.7
COc1ccc(-c2c(C)nn3c4c(cnc23)C(=O)CC(c2ccc(C)cc2)C4)cc1 (stereo not given) | / | . | ? | . | .
Nc1c(Br)cc2c(c1Br)C(O)c1ccccc1-2 (stereo not given) | ? | . | . | . | .
O=C1CC[C@@H](C(=O)NCC2Cc3cc(Cl)cc(-c4ccc5[nH]ccc5c4)c3O2)N1 (stereo not given in full) | / | / | / | . | /
Cc1cc2oc(=O)cc(CN3CCN(S(=O)(=O)c4cccs4)CC3)c2cc1C | ? | 14µM | 14µM | ? | .
Cc1cc(NNC(=O)c2cccc(C(F)(F)F)c2)nc2c1c(C)nn2C | 4.5µM | / | / | ? | ?
Cc1ccc(CSc2cn(CC(=O)N3CCCCCC3)c3ccccc23)cc1 | / | 8.9µM | / | . | .
CSC1=NC(=O)C2=C3CC(C)(C)OCC3SC2=N1 (stereo not given) | / | / | . | / | /
N=c1c2c(-c3ccccc3)c(-c3ccccc3)oc2ncn1CCN1CCOCC1 | ? | . | ? | ? | .
Cc1ccc(S(=O)(=O)C2(C(=O)Nc3nccs3)CC2)cc1 | . | / | / | . | -79
CCOC(=O)C1=C(CC)Nc2ccccc2N=C1NC(=O)Nc1ccc(Cl)c(Cl)c1 | ? | ? | ? | . | -98
COC(=O)CC=C[C@@H](C)[C@@H](C=NOC[C@@H](O)COCc1ccco1)OC | / | / | . | / | /
CC(C)COc1ccc(C(=O)N(Cc2ccc(N(C)C)cc2)Cc2ccco2)cc1 | / | . | . | . | .
CC1CCN(c2ccccc2NC(=O)c2cc([N+](=O)[O-])ccc2N2CCOCC2)CC1 | ? | ? | ? | ? | -92.8
SMILES | HCV inhibitor | Lassa entry inh | MARV entry inh | FMDV antiviral | HCMV antiviral
CC(NC(=S)NCc1ccc(F)cc1)C12CC3CC(CC(C3)C1)C2 (stereo not given) | . | ? | ? | . | -84.6
Cc1c(C(=O)NCc2ccc(F)cc2)sc2ncnc(NCC3CCCO3)c12 (stereo not given) | / | / | / | . | /
N#Cc1c[nH]n2c(NC3CCCCC3)c(-c3cccc(Cl)c3)nc12 | / | . | . | . | .
Cc1cc(C(=O)Nc2ccc(C(C)C)cc2)c2c(C)nn(-c3ccccc3)c2n1 | / | ? | / | . | .
O=C(Nc1ccc(-c2nc3ccccc3s2)cc1)c1cc(-n2cnnc2)ccc1Cl | 3.98µM | ? | ? | / | -81.7
CC(C)c1ccc(COC(=O)CN2C(=O)NC3(CCCCC3C)C2=O)cc1 (stereo not given) | 14.1µM | ? | ? | . | .
Cc1ccc2sc(N(CCCN(C)C)C(=O)c3ccc(S(=O)(=O)N(C)C)cc3)nc2c1C | ? | / | / | . | .
CC1CCC2C(=O)N(c3ccc(Cc4ccncc4)cc3)C(=O)C2C1 (stereo not given) | ? | ? | ? | ? | -74.9
CCCCNC(=S)Nc1ccc2nc(N3CCN(CC)CC3)cc(C)c2c1 | 13µM | . | ? | . | .
COc1cccc(CN(C)C(=O)CCN(c2ccccc2)S(=O)(=O)c2ccc(C)cc2)c1OC | 11.2µM | ? | ? | . | .
CCN1c2ccccc2NC2C1C(C(C)=O)C(=O)N2c1ccc(Cl)cc1 (stereo not given) | 10µM | ? | ? | / | .
